This note sets out measurements from PubChem BioAssay (EPA / NIEHS).

Each structure is given as a SMILES string. Active and inactive are the calls of the source. How the source made its calls: active means hit-call score of the fitted dose curve at least 0.9, where 1 is the maximum; inactive means score below 0.9.

What is called AC50 is the concentration giving half of the maximal activity seen.

Read-out in assay [1]: Human Leukocyte Antigen - DR isotype (HLADR), HLA-DRA (gene 3122)
Kind of assay: BSK_BE3C_HLADR: BioMAP Diversity Plus: BE3C Assay for Human Leukocyte Antigen - DR isotype (HLADR) Biomarker Activity (AID 2283032). Conditions: primary human bronchial epithelial cells; actives raise or lower the signal. Summed up: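 BioMAP BE3C format: human bronchial epithelium, 24 h compound treatment, ELISA detection of HLA-DR, with bidirectional analysis relative to DMSO.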

Read-out in assay [2]: Interferon-gamma inducible Protein 10 (IP10), CXCL10 (gene 3627)
Description: BSK_BE3C_IP10: BioMAP Diversity Plus: BE3C Assay for Interferon-gamma inducible Protein 10 (IP10) Biomarker Activity (AID 2283034). Conditions: primary human bronchial epithelial cells; actives raise or lower the signal. The method, boiled down:
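BE3C cells (human bronchial epithelial, primary); 24 h exposure; ELISA for IP-10; DMSO-referenced bidirectional fit.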

Read-out in assay [3]: Monokine induced gamma interferon (MIG), CXCL9 (gene 4283)
Kind of assay: BSK_BE3C_MIG: BioMAP Diversity Plus: BE3C Assay for Monokine induced gamma interferon (MIG) Biomarker Activity (AID 2283035).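 Further: MIG protein measured by ELISA in BE3C cultures after 24 h of dosing.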 As to conditions: primary human bronchial epithelial cells; actives raise or lower the signal. Summed up: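 hu bronchial epithelial 1° cells, 24 h cpd; MIG by ELISA; bidirectional fit, DMSO = baseline.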

Read-out in assay [4]: Transforming growth factor beta 1 (TGFb1), TGFB1 (gene 7040)
Kind of assay: BSK_BE3C_TGFb1: BioMAP Diversity Plus: BE3C Assay for Transforming growth factor beta 1 (TGFb1) Biomarker Activity (AID 2283036;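 further: TGF-b1 protein level measured by ELISA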). Conditions: primary human bronchial epithelial cells; actives raise or lower the signal. The method, boiled down: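 TGF-b1 measured via ELISA, 24 h after chemical dosing of human bronchial epithelial cells (BE3C). Overt cytotoxicity assessed in parallel by SRB (0.1%, TCA-fixed, 560 nm); analysis bidirectional relative to DMSO.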

Read-out in assay [5]: Plasminogen activator inhibitor-1 (PAI1), SERPINE1 (gene 5054)
Description: BSK_BE3C_PAI1: BioMAP Diversity Plus: BE3C Assay for Plasminogen activator inhibitor-1 (PAI1) Biomarker Activity (AID 2283037). As to conditions: primary human bronchial epithelial cells; actives raise or lower the signal. The method, boiled down:
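In this multiplexed primary-cell system, bronchial epithelial cells receive test chemical and are sampled at 24 h. PAI-1 is read by ELISA, with DMSO serving as negative control for bidirectional fitting.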

Read-out in assay [6]: urokinase plasminogen activator (uPA), PLAU (gene 5328)
Kind of assay: BSK_BE3C_uPA: BioMAP Diversity Plus: BE3C Assay for urokinase plasminogen activator (uPA) Biomarker Activity (AID 2283038).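 On outcome: uPA protein level quantified by ELISA in cell cultures; uPA read one day after compound addition.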 Conditions: primary human bronchial epithelial cells; actives raise or lower the signal. Summed up:
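Bronchial epithelial cells (human, primary); chemical 24 h; uPA by ELISA; bidirectional fit vs DMSO. SRB (0.1%, after 10% TCA fixation, 560 nm) in parallel cultures for cytotoxicity.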

Read-out in assay [7]: Urokinase-type plasminogen activator receptor (uPAR), PLAUR (gene 5329)
Description: BSK_BE3C_uPAR: BioMAP Diversity Plus: BE3C Assay for Urokinase-type plasminogen activator receptor (uPAR) Biomarker Activity (AID 2283039).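 On outcome: uPAR protein level measured by ELISA on the cells; cells exposed to compound for one day before measurement.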 As to conditions: primary human bronchial epithelial cells; actives raise or lower the signal. The method, boiled down:
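Chemically treated human bronchial epithelial cells (lung primary) are assayed for uPAR by ELISA after 24 h, with data fitted in both directions using DMSO as negative control.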

Read-out in assay [8]: Interleukin-6 (IL6), IL6 (gene 3569)
Kind of assay: BSK_CASM3C_IL6: BioMAP Diversity Plus: CASM3C Assay for Interleukin-6 (IL6) Biomarker Activity for (AID 2283040). As to conditions: primary human coronary artery smooth muscle cells; actives raise or lower the signal.

Read-out in assay [9]: Tissue plasminogen activator (tPA), PLAT (gene 5327)
Description: BSK_BE3C_tPA: BioMAP Diversity Plus: BE3C Assay for Tissue plasminogen activator (tPA) Biomarker Activity (AID 2283041).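 On outcome: tPA level quantified by ELISA one day after compound addition.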 As to conditions: primary human bronchial epithelial cells; actives raise or lower the signal. The method, boiled down:
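Using human lung primary bronchial epithelial cells, tPA was measured by ELISA 24 h after dosing; data fitted relative to DMSO.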

Read-out in assay [10]: Interleukin-8 (IL8), CXCL8 (gene 3576)
Kind of assay: BSK_CASM3C_IL8: BioMAP Diversity Plus: CASM3C Assay for Interleukin-8 (IL8) Biomarker Activity (AID 2283042).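 Further: IL-8 protein level quantified by ELISA.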 As to conditions: primary human coronary artery smooth muscle cells; actives raise or lower the signal.

Read-out in assay [11]: Human Leukocyte Antigen - DR isotype (HLADR), HLA-DRA (gene 3122)
Description: BSK_CASM3C_HLADR: BioMAP Diversity Plus: CASM3C Assay for Human Leukocyte Antigen - DR isotype (HLADR) Biomarker Activity (AID 2283043).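 Further: cell-surface HLA-DR protein level quantified by ELISA.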 Conditions: primary human coronary artery smooth muscle cells; actives raise or lower the signal.

Read-out in assay [12]: Macrophage colony-stimulating factor (MCSF), CSF1 (gene 1435)
Kind of assay: BSK_CASM3C_MCSF: BioMAP Diversity Plus: CASM3C Assay for Macrophage colony-stimulating factor (MCSF) Biomarker Activity (AID 2283044).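 Further: M-CSF protein amount quantified by ELISA after 24 h exposure.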 As to conditions: primary human coronary artery smooth muscle cells; actives raise or lower the signal.

Read-out in assay [13]: Low-density lipoprotein receptor (LDLR), LDLR (gene 3949)
Description: BSK_CASM3C_LDLR: BioMAP Diversity Plus: CASM3C Assay for Low-density lipoprotein receptor (LDLR) Biomarker Activity (AID 2283045).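 Further: LDLR protein level on the cell surface quantified by ELISA.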 As to conditions: primary human coronary artery smooth muscle cells; actives raise or lower the signal.

Read-out in assay [14]: Monocyte Chemoattractant Protein-1 (MCP1), CCL2 (gene 6347)
Description: BSK_CASM3C_MCP1: BioMAP Diversity Plus: CASM3C Assay for Monocyte Chemoattractant Protein-1 (MCP1) Biomarker Activity (AID 2283046).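 Further: MCP-1 level quantified by ELISA 24 h after dosing.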 As to conditions: primary human coronary artery smooth muscle cells; actives raise or lower the signal.

Assay [15] is described as follows: BSK_CASM3C_Proliferation: Cell Proliferation Assessment in the BioMAP Diversity Plus: CASM3C Assay (AID 2283047).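 Further: sulforhodamine B total protein stain as relative cell number at 560 nm; sub-confluent cells exposed 48 h before staining; fitted both ways against DMSO so gain or loss of cell number.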 Conditions: primary human coronary artery smooth muscle cells.
Read-out in assay [16]: Monokine induced gamma interferon (MIG), CXCL9 (gene 4283)
Kind of assay: BSK_CASM3C_MIG: BioMAP Diversity Plus: CASM3C Assay for Monokine induced gamma interferon (MIG) Biomarker Activity (AID 2283048).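 Further: MIG protein level measured by ELISA.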 As to conditions: primary human coronary artery smooth muscle cells; actives raise or lower the signal.

Read-out in assay [17]: serum amyloid A (SAA), SAA1 (gene 6288)
Description: BSK_CASM3C_SAA: BioMAP Diversity Plus: CASM3C Assay for serum amyloid A (SAA) Biomarker Activity (AID 2283049).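 Further: SAA protein level quantified by ELISA.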 As to conditions: primary human coronary artery smooth muscle cells; actives raise or lower the signal.

Assay [18] is described as follows: BSK_CASM3C_SRB: Viability Assessment in the BioMAP Diversity Plus: CASM3C Assay (AID 2283050).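 Further: total protein by SRB staining as cytotoxicity measure in parallel cultures.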 Conditions: primary human coronary artery smooth muscle cells.
Read-out in assay [19]: Thrombomodulin, THBD (gene 7056)
Kind of assay: BSK_CASM3C_Thrombomodulin: BioMAP Diversity Plus: CASM3C Assay for Thrombomodulin Biomarker Activity (AID 2283051).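 Further: thrombomodulin protein level measured by ELISA 24 h after dosing.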 Conditions: primary human coronary artery smooth muscle cells; actives raise or lower the signal.

`Cc1c(C(=O)O)c(O)cc2c1C(=O)c1c(O)c([C@@H]3O[C@H](CO)[C@@H](O)[C@H](O)[C@H]3O)c(O)c(O)c1C2=O`: the outcome in assay [1], in assay [2], in [3], in assay [4], in assay [5] and in assay [6] was inactive. Moreover, the result in [7], in assay [8], in [9], in [10], in assay [11] and in [12] was inactive. The result in assay [13], in assay [14], in assay [15], in [16], in assay [17] and in assay [18] was inactive. In [19], the result was inactive.
For the compound `CCCCOC(=O)CCCCCCCCC(=O)OCCCC`, the result in assay [1], in assay [2], in assay [3], in assay [5], in assay [6] and in [7] was inactive. Also, the outcome in assay [8], in [9], in assay [10], in [11], in [12] and in assay [13] was inactive. Besides, the outcome in assay [14], in [15], in assay [16], in assay [17], in assay [18] and in assay [19] was inactive.
On to `Cc1ccc(C(C)C)c(O)c1`, for which the outcome in assay [1], in [2], in [3], in [5], in [6] and in assay [7] was inactive. Besides, the outcome in [8], in assay [9], in assay [10], in assay [11], in assay [12] and in assay [13] was inactive. Further, the result in [14], in assay [15], in [16], in assay [18] and in assay [19] was inactive.
For `COc1ccc2c(c1)c(CC(=O)O)c(C)n2C(=O)c1ccc(Cl)cc1`, the result in assay [1], in [2], in [3], in assay [4], in assay [5] and in assay [6] was inactive. The outcome in assay [7], in assay [8], in [9], in assay [10], in assay [11] and in [12] was inactive. The result in assay [13], in assay [14], in [15], in assay [16], in assay [17] and in [18] was inactive. The outcome in [19] was inactive.
On to `Cc1ccc2ncccc2c1`, for which the result in assay [1], in [2], in assay [3], in [5], in assay [6] and in assay [7] was inactive. The outcome in assay [8], in assay [9], in assay [10], in assay [11], in assay [12] and in assay [13] was inactive. Further, the result in assay [14], in assay [15], in assay [16], in [17], in assay [18] and in [19] was inactive.
As to `CCc1c(C(=O)NN2CCCCC2)nn(-c2ccc(Cl)cc2Cl)c1-c1ccc(Br)cc1`, the AC50 in assay [1] is 11 µM (active); in [2] it was 24 µM (active); in [5], 11 µM (active); in assay [6], 33.3 µM (active); in assay [7], 14.4 µM (active); in assay [9], 20 µM (active). For the same compound, the AC50 in [11] is 29.9 µM (active); in [14] it was 33.8 µM (active); in assay [15], 20.2 µM (active); in assay [18], 16.8 µM (active). Moreover, the result in [3], in [8], in [10], in assay [12], in assay [13] and in assay [16] was inactive. The result in assay [17] and in assay [19] was inactive.
`Cc1oc(-c2ccccc2)nc1CCOc1cccc2c1ccn2CCC(=O)O`: the half-maximal activity concentration (AC50) in assay [1] was 20.7 µM (active); in assay [2] it was 26 µM (active); in assay [9], 20 µM (active). Moreover, the result in [3], in assay [5], in [6], in assay [7], in [8] and in [10] was inactive. For the same compound, the result in assay [11], in assay [12], in assay [13], in [14], in assay [15] and in [16] was inactive. Also, the result in assay [17], in assay [18] and in assay [19] was inactive.
On to `Cc1cc(NC(=O)C(=O)O)cc(C)c1Oc1ccc(O)c2c1CCC2`, for which the result in assay [1], in assay [2], in assay [3], in [4], in assay [5] and in assay [6] was inactive. Further, the result in [7], in assay [8], in assay [9], in [10], in assay [11] and in assay [12] was inactive. The outcome in assay [13], in assay [14], in [15], in assay [16], in assay [17] and in [18] was inactive. Also, the result in assay [19] was inactive.
